Each structure is given as a SMILES string. “And” between values parts separate entries of the source, which are not always exact repeats. Equal entries are not always repeated. The source made the active and inactive calls.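 How the source made its calls, unless noted: active means thallium flux through the channel raised or lowered by more than 3 SD from vehicle-only wells, actives on both sides; inactive means the rest.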

Assay [1] in a line: P. berghei load reduction in hepatocytes – cell-based, HepG2, luciferase luminescence, HepG2 viability, primary screen (AID 624349; in the data active means parasite load remaining mostly below about 12%, no sharp cut-off; inactive means mostly above about 10%;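 further: 100% = mean of DMSO negative control wells on the same plate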). The settings on record: P. berghei liver stage in HepG2, luciferase luminescence, concentration not given here; parasite load remaining: stronger effect = lower value; viability: measured here: HepG2 viability without parasites.
The nature of assay [2]: signal quenchers or enhancers, Cy5 substrate/SSB – biochemical, NIH Clinical Collection, E. coli SSB, artefact control for HCV NS3 helicase inhibitor project (AID 743268; call rule not given here). The following applies: Cy5-oligo bound E. coli SSB, fluorescence interference.
Assay [3] has as its system Hepatitis C virus NS3 helicase. Nature of the assay: blockers of NS3h binding to DNA – biochemical, fluorescence polarization, NIH Clinical Collection, primary screen (AID 743270; call rule not given here). The following applies: NS3 helicase binding to Cy5-dT15 DNA, stronger effect = higher value, concentration not given here.
Assay [4] addresses Single-stranded DNA-binding protein (Escherichia coli (strain K12)) (UniProt P0AGE0). As to the kind of experiment: SSB-ssDNA binding inhibitors – biochemical, fluorescence polarization, NIH Clinical Collection, counter-screen for HCV NS3 helicase inhibitor project (AID 743271; in the data active means inhibition above about 28%). The settings on record: E. coli SSB-DNA binding, stronger effect = higher value, concentration not given here. Background: Fluorescence polarisation rises when a labelled molecule tumbles more slowly, as on binding a larger partner.

Assay [5] is described as follows: compounds distorting NS3 helicase fluorescence signal – biochemical, NIH Clinical Collection, artefact control for HCV NS3 helicase inhibitor project (AID 743272; call rule not given here;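 further: HCV NS3 helicase with a Cy5 labelled single stranded DNA probe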). The following applies: fluorescence interference counterscreen, HCV NS3 helicase assay; stronger effect = lower value. For orientation: The purpose of a counterscreen is to sort out artefacts and off-target activity.

Assay [6] concerns Neuropilin-2 / VEGF-C interaction (human). Nature of the assay: small molecules blocking Neuropilin-2/VEGF-C interaction – biochemical, microplate binding format, z-score (AID 743281; call rule not given here). The following applies: microplate NRP2/VEGF-C binding assay; stronger effect = lower value.
The nature of assay [7]: modulation of C. elegans fzo-1 (AID 1259413; call rule not given here;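 further: fzo-1 mutant C. elegans worms in liquid wells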). The following applies: C. elegans fzo-1 modulator screen, mean read-out; stronger effect = higher value.
Assay [8] in a line: viability loss with induced miR-34 in A549 – imaging, A549 dox-inducible miR-34, nuclei and caspase counts, primary screen (AID 1347080;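 active means compounds whose cell count with miR-34 switched on is under 0.7 times the count with it off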). The settings on record: A549 miR-34 inducible, Hoechst nuclei count, 48 h.
A further assay concerns F380Y. Nature of the assay: BK channel mutant inhibitors and activators – cell-based, U2OS BacMam, thallium flux, beta subunits, selectivity assay, profiling panel (AID 1259406).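 Further: initial slope of Thallos dye fluorescence rise after thallium is added; log ratio against the mean of 0.3% DMSO vehicle wells on the same plate.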 The settings on record: U2OS BacMam BK variants, at 30 µM.
The test system of the next assay is F380Y/beta1. The description is as above. The following applies: U2OS BacMam BK variants, at 30 µM.
The subject of the next assay is F380Y/beta2Delta. The description is as above. The settings on record: U2OS BacMam BK variants, at 30 µM.
A further assay relates to F380Y/beta4. The description is as above. The settings on record: U2OS BacMam BK variants, at 30 µM.
Assay [9] addresses Calcium-activated potassium channel subunit alpha-1 (Homo sapiens) + Leucine-rich repeat-containing protein 26 (Homo sapiens) (UniProt Q12791+Q2I0M4). The assay is described as above. The following applies: U2OS BacMam BK variants, F380Y/Slo1WT/gamma1, at 30 µM.
The subject of another assay is R275C. Described as above. The following applies: U2OS BacMam BK variants, at 30 µM.
A further assay concerns R275C/beta1. Described as above. The settings on record: U2OS BacMam BK variants, at 30 µM.
In the next assay the test system is R275C/beta2Delta. Described as above. The settings on record: U2OS BacMam BK variants, at 30 µM.
The next assay relates to R275C/beta4. The assay is described as above. The settings on record: U2OS BacMam BK variants, at 30 µM.
The test system of another assay is R275C/Slo1WT/beta2. The description is as above. The following applies: U2OS BacMam BK variants, at 30 µM.
Setting [10] is: stronger effect = lower value, cell number ratio, induced over uninduced.
Setting [11] is: measured here: relative caspase fold change +Dox/-Dox.
The mark [12] stands for this setting: measured here: total cells with miR-34 induction, stronger effect = lower value.
[13] abbreviates: measured here: total cells without miR-34 induction.

Calcium-activated potassium channel subunit alpha-1 (Homo sapiens) + Leucine-rich repeat-containing protein 26 (Homo sapiens), sequence (Q2I0M4 whole entry, looked up, one chain of several): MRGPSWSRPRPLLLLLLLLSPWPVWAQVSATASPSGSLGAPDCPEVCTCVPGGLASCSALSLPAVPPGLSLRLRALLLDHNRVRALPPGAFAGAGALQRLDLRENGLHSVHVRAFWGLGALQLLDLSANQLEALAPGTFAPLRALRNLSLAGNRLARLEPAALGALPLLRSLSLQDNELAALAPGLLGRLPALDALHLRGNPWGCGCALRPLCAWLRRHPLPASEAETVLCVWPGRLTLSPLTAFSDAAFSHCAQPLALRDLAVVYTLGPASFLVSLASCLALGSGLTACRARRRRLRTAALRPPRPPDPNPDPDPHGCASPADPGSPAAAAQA

In general, viability refers to the share of living cells, or the viability signal relative to a control. As a reminder, the inhibition is the change of the read-out against control, counted positive when it falls. Turning to `COC(=O)N1CCN(C(=O)Cc2ccc(Cl)c(Cl)c2)C(CN2CCCC2)C1` (stereo unspecified), the parasite load remaining in [1] is 76.7% (inactive). The viability in [1] is 75.4%. For the same compound, the fluorescence ratio in [2] is 1.05 (inactive); in assay [5], 1.03 (inactive). Besides, the inhibition was 4.36% (inactive) in assay [3] and 2.21% (inactive) in assay [4]. The z-score in assay [6] was 1.19 (inactive). Besides, in assay [7], the mean signal is 274 (inactive). For the same compound, the fold change in assay [8] (stronger effect = lower value) is 0.961 (inactive); in [8] (setting [10]), 0.883 (inactive); in assay [8] (setting [11]), 1.01 and 1.9. The cell count in assay [8] (setting [12]) was 10100 and 8750; in assay [8] (setting [13]), 10500 and 9910. In addition, the log fold change Tl+ flux with F380Y is 0.0797 (inactive); with F380Y/beta1 it was 0.0396 (inactive); in the assay with F380Y/beta2Delta, 0.0718 (inactive); in the assay on F380Y/beta4, 0.0372 (inactive); in assay [9], -0.0265 (inactive); in the assay on R275C it was -0.00833 (inactive). In addition, the log fold change Tl+ flux was 0.0475 (inactive) with R275C/beta1, 0.0511 (inactive) in the assay with R275C/beta2Delta, 0.0175 (inactive) with R275C/beta4 and 0.0529 (inactive) in the assay with R275C/Slo1WT/beta2.

Take `CCCCC/C=C\C/C=C\C/C=C\C/C=C\CCCC(=O)Nc1ccc(O)cc1`: in [1], the parasite load remaining was 94.1% (inactive). In assay [1], the viability came to 87.5%. The fluorescence ratio in [2] is 0.87 (inactive); in [5], 0.88 (inactive). Further, the inhibition in [3] is 0.4% (inactive); in assay [4], 4.52% (inactive). Also, in assay [6], the z-score is 0.572 (inactive). The mean signal in [7] was 245 (inactive). Further, the fold change in assay [8] (stronger effect = lower value) was 1.04 (inactive) and 0.798 (inactive); in assay [8] (setting [11]), 0.71 and 1.12. In addition, the cell count in assay [8] (setting [12]) is 5430 and 5550; in assay [8] (setting [13]), 5220 and 6950.

Regarding `COc1ccc2[nH]cc(C3=CCNCC3)c2c1`, the parasite load remaining in assay [1] is 75.7% (inactive). For the same compound, the viability in [1] was found to be 72.8%. In addition, the results for the fluorescence ratio in assay [2] and in assay [5] were 0.58 (active) and 0.79 (active), respectively. For the same compound, the inhibition was -1.09% (inactive) in assay [3] and 5.91% (inactive) in assay [4]. Also, the z-score in [6] was -1.09 (inactive). Also, the mean signal in assay [7] was 255 (inactive). Moreover, the fold change is 0.984 (inactive) in assay [8] (stronger effect = lower value); 0.928 (inactive) in assay [8] (setting [10]); 1.1 and 0.779 in [8] (setting [11]). Further, the cell count in [8] (setting [12]) is 6960 and 7660; in [8] (setting [13]), 7080 and 8260. For the same compound, the log fold change Tl+ flux is 0.0506 (inactive) in the assay with F380Y; 0.0695 (inactive) with F380Y/beta1; 0.0281 (inactive) with F380Y/beta2Delta; 0.0777 (inactive) in the assay on F380Y/beta4; 0.0216 (inactive) in assay [9]; -0.00261 (inactive) in the assay with R275C. Further, the log fold change Tl+ flux in the assay with R275C/beta1 is 0.0891 (active); in the assay with R275C/beta2Delta, 0.0216 (inactive); with R275C/beta4, 0.0779 (inactive); with R275C/Slo1WT/beta2, 0.242 (active).

With `CS(=O)(=O)Nc1ccc(Cc2noc(-c3ccc4[nH]cc(CCN)c4c3)n2)cc1`, the parasite load remaining in assay [1] is 62% (inactive). This compound also had a viability in assay [1] of 68.7%. The fluorescence ratio in assay [2] was 0.59 (active); in assay [5], 0.8 (active). In addition, the results for the inhibition in assay [3] and in [4] were 3.28% (inactive) and 36.6% (active), respectively. In addition, the z-score in [6] was 1.81 (inactive). Besides, the mean signal in [7] was 254 (inactive). Further, the fold change in assay [8] (stronger effect = lower value) was 0.897 (inactive); in [8] (setting [10]), 0.9 (inactive); in [8] (setting [11]) it was 2.28 and 0.865. The cell count is 9380 and 8560 in assay [8] (setting [12]); 10500 and 9520 in assay [8] (setting [13]). Further, the log fold change Tl+ flux with F380Y is -0.0227 (inactive); with F380Y/beta1 it was 0.0172 (inactive); in the assay on F380Y/beta2Delta, -0.088 (inactive); in the assay on F380Y/beta4 it was -0.0117 (inactive); in assay [9] it was -0.0241 (inactive); with R275C, -0.054 (inactive). The log fold change Tl+ flux was 0.0159 (inactive) in the assay with R275C/beta1, -0.0492 (inactive) in the assay with R275C/beta2Delta, 0.0477 (inactive) in the assay with R275C/beta4 and 0.0125 (inactive) with R275C/Slo1WT/beta2.

(Values after PubChem BioAssay.)
